Measured values reported in the supplement of paper PMC3724861.
Many of the other results were omitted from the sample, so hits are more common in it than they were. How many sequences the whole screen found active is unknown.

System: T1, Caupolican (Caup) homeodomain DNA-binding domain
T1 sequence: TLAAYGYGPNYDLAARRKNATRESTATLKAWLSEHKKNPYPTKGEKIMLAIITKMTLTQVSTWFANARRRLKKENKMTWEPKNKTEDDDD
Assay: PBM E-score (8-mer, recovered from the published 9-mer minima) (E-score (dimensionless, -0.5 to 0.5)); Drosophila protein; higher = stronger relative binding preference, active = 0.31 or more
Method: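 Protein binding microarray (PBM): in vitro transcribed/translated Caupolican (Caup) homeodomain DNA-binding domain (residues 214-303) applied at 100 nM to a universal 8-mer PBM array (Agilent AMADID 015681). The 8-mer enrichment score (E-score, range -0.5 to 0.5) was computed, and each 9-mer score is the minimum E-score of its two constituent 8-mers. The E-score is the same for a 9-mer and its reverse complement; 0.31 is the stated binding threshold.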

PBM E-score, active:
CATGTAGG 0.356
AACACGTA 0.316
GAACATGC 0.354
CCATGTAC 0.411
ATACATGA 0.4
ATGTTATA 0.381
ATATGTAA 0.34
ACAAGTTA 0.325
CATGTTCC 0.409
ACATACAA 0.386
AGTACATG 0.45
TAACATGA 0.424
AAATACAT 0.338
AATACACG 0.343
ACACGATA 0.322
CATGTCCA 0.384
TACACGAA 0.371
CGACAAGA 0.317
ATTTGACA 0.347
ACCGTGTA 0.359
AATCGTGT 0.324
CATACATG 0.44
ATGTTACA 0.406
AACAAGTT 0.33
ACATGTTG 0.453
ATGTATTA 0.373
ATGTTAAC 0.377
TTACATAA 0.339
GCGTGTAA 0.327
ATAACAAC 0.346
AAACATGC 0.342
AACATGTG 0.402
GACAAGCA 0.321
GAACATAC 0.331
ATACATGC 0.374
ATATACAA ≥ 0.355
CGTACACG 0.341
ACAAGCAA 0.341
ACATGCTA 0.352
ATTACAAG ≥ 0.427
ACGTGTAA ≥ 0.394
AGAACAAG 0.329
ATGTAACA 0.429
AACACGGG 0.32
CGATGTAC 0.374
TGATGTAA 0.36
ATACATAC 0.332
AGAACATA 0.318
ACAAGTAC 0.35

PBM E-score, inactive:
CAATGTAC 0.287
CATCTGGG -0.0619
CCGCTACA 0.0971
ACCTGTCT 0.144
AACAAACT 0.23
GCCACCTA -0.192
CTTACATA 0.288
CAGATGCG -0.00655
ATTATCAG 0.0887
GGGAGTAA 0.0271
AGTATCTA 0.166
GTGTGAAC 0.0865
AGCCAGGG -0.276
ACCCGCAG -0.142
AAGTAGCG -0.0607
CAATGTCA 0.293
ACTAGTGA 0.113
AGATGTCC 0.234
CGTAGACA 0.122
GGATTAGA -0.0283
CGTCTATC 0.0194
GCTGTACC 0.0813
TGATTGCA 0.139
CAAGCTGG -0.105
CTGTACGC 0.037
GCCGTATA 0.0675
ACAAACCG 0.0217
CGGCTTAG -0.235
ATGTGTCA 0.297
AAAACGTG 0.0311
AGTACGGA -0.0156
GCTACAAC 0.169
CACACCGA 0.0554
CTCCGTGA -0.0581
GGCTTGCA -0.0355
GAGTTATC 0.0344
AACACGGA 0.31
ACAGCAAT 0.163
AAACAACC 0.202
ATACACGG 0.299
AACACTAC 0.222
GTACATAC 0.307
GACCTCAA 0.0301
ATTACTAC 0.293
GAACATCC 0.295
GCTTATAC -0.034
ACCAGCTG -0.0781
CCATGCTA 0.102
GAAAAAGA -0.0311
ATTGTGTA 0.283
CCGCGTCA -0.126
CTTTACAA 0.137
GGTTGTGA 0.0824
ATTATACA 0.254
AACATATC 0.303
ATATATAC 0.181
GCCCGTAC -0.0447
GATCGGCA -0.0784
TCACATAA 0.182
AATGTTCG 0.154
GACTATGA 0.0441
ACGACAAA 0.194
TCAGTTAA 0.0667
AGGTAGGA -0.0302
CTGGGCCA -0.265
CCTGTAAC 0.176
CTACACAC 0.175
AAATGTAG 0.0799
AGGCCCTG -0.09
ATGTTAGG 0.219
AGCTATAG -0.0145
GATAGATA 0.08
ATCAACAG 0.109
ATGGGAAG -0.07
ACTAGAAG 0.00911
CAACCTGG 0.0642
AATTGTAT 0.228
CTGATTAC 0.231
CTTGTGCA 0.18
ATAATGCC 0.0429
GTCATGAA 0.0353
TAACTTCA 0.137
AAATGTCA 0.266
CTGTACGA 0.203
AACGACTG 0.0234
CCAAGTAG -0.0584
ACCTCCGA -0.0504
TATAACAA 0.306
ATCGCTTG -0.0165
CTCTCCTC -0.078
AACGTGAG -0.0335
ATATGTGC 0.118
ATTAAACA 0.271
GTCTGTTA 0.161
ATTGAAAA 0.0968
CCGGACAG 0.0176
GACATAAA 0.288
GTGTACGA 0.226
CCCACTAG -0.195
ATCGGGGG -0.264
CCATGAAA 0.00449
AGAAGATC -0.0662
ATTCAGTC 0.00318
GAATAGCC -0.146
GGTAGCGA -0.0452
GATGTAAA 0.305
ATCGAAAC -0.0231
GACCGTTA 0.0165
ACAAGACG 0.257
AGAACAAT 0.21
AGGTACTC 0.085
GCCATCGA -0.0979
CTGTCACA 0.167
ATCATGAA 0.0136
TAGCGGGA -0.169
ATCATGTG 0.226
CGCAGCCG -0.267
ACAAGGAA 0.247
GTAAGAGA 0.016
AGTAAGTG 0.00023
CTAACACA 0.276
CTTGGTAA 0.0467
GCACACCC -0.143
CTACAAGA 0.263
AGTTGTCC 0.235
GATTAACA 0.292
CAAACATC 0.23
AAGTACAG 0.204
CTATTGGA 0.00708
CTCTTCTA -0.00512
ACAATTCG 0.163
GATGGGGC -0.192
CTCGTACC 0.0909
CGAGACAA 0.0948
CAGTTAGA -0.0838
GATGTAGC 0.166
ACGTGTGG 0.0393
CGCACAAC 0.0805
CCTCTGCC -0.243
GATAAGGA 0.0879
GGACATAC 0.179
ATAACAGC 0.148
TTTACAAA 0.245
GCATACAC 0.208
AATTAGAC 0.132
ATGTTAAG 0.283
AGTGGGTC -0.178
GATACATC 0.297
GGGATTGA -0.0471
CGGTGTTC 0.157
AATTCAAG 0.118
GACCTACC -0.0746
ACACATAA 0.291
CGTACTGC -0.0592
TAGACGGA -0.0225
GGTATTGA 0.058
CGTCATAA 0.081
CCCGCTAA -0.182
AATGTCGC 0.191
ATCCTGAG -0.0222
CTGTGTAC 0.272
AGGTCATG 0.0878
CATCACGA 0.107
ATGCTCGC -0.0878
AACTGGCC -0.147
AATGTCCA 0.251
CACTAAAG -0.125
CCTGTAAG 0.127
GTCGGCCA -0.0886
AACAAATA 0.287
AAAGAAGT 0.0392
AATAAATA 0.202
GCAAAGGC -0.087
AGGGCGTC -0.192
CAAGACTA 0.107
GAGCGGCA -0.199
AGACATGC 0.303
AGAGCCTA -0.0924
GCATGTGA 0.176
GGTGTTAA 0.18
CAATTGTA 0.193
